Bioassay records: PubChem, National Center for Advancing Translational Sciences (NCATS)
TDP1 cell CPT = DT40-hTDP1 cell growth loss with CPT; chicken DT40 Tdp1-/-;hTDP1 cells + 20 nM CPT, ATP luminescence, 48 h; Potency, µM (top dose mostly 46.2 µM), for inactives: at the highest dose activity change, negative = growth inhibition, hits mostly inhibitors; 420,000 compounds, 12% hits; AID 686979; also: % is scaled to controls: 0 for no effect and ±100 for the full control effect; nearly all actives have a fitted effect of over 55% in size
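Cell growth measured by CellTiter-Glo luminescence after a minimum 48 h, 37 C compound exposure with 20 nM CPT in Tdp1-knockout DT40 cells stably expressing hTDP1, seeded 400/well; qHTS titration format.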
ClpP mod = qHTS Assay for Activators of ClpP; purified B. subtilis ClpP, FRET peptide cleavage, 20 min; Potency, µM (titrated, usually from 57.5 µM), without a hit: at the highest dose activity change, negative = active; 340,000 compounds, 1.9% hits; active = well fitted falling curve with a large enough effect; inconclusive = small, poorly fitted or top-dose-only effect; inactive = no such curve, though single readings can be large or run the other way; also: the source files actives as falling curves though it sought activators and does not explain the sign; nearly all actives have a fitted effect of over 65% in size
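ClpP 10 microg/mL final, pH 8 Tris/KCl buffer with BSA, glycerol, Tween-20; compound pinned in; FRET-FV substrate; RT 20 min; Ex320/Em430; ΔFRET vs ADEP 5.8 microM, DMSO, no enzyme.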
TDP1 block = blocks human tyrosyl-DNA phosphodiesterase 1; Q9NUW8; recombinant TDP1, AlphaScreen DNA substrate cleavage; Potency, µM (doses to about 130 µM), without a hit: at the highest dose activity change, negative = inhibition, most hits filed as inhibitors; 350,000 compounds, 0.28% hits; AID 485290; also: % is scaled to controls: 0 for no effect and ±100 for the full control effect; nearly all actives have a fitted effect of over 40% in size
Target sequence (Q9NUW8 whole entry, looked up): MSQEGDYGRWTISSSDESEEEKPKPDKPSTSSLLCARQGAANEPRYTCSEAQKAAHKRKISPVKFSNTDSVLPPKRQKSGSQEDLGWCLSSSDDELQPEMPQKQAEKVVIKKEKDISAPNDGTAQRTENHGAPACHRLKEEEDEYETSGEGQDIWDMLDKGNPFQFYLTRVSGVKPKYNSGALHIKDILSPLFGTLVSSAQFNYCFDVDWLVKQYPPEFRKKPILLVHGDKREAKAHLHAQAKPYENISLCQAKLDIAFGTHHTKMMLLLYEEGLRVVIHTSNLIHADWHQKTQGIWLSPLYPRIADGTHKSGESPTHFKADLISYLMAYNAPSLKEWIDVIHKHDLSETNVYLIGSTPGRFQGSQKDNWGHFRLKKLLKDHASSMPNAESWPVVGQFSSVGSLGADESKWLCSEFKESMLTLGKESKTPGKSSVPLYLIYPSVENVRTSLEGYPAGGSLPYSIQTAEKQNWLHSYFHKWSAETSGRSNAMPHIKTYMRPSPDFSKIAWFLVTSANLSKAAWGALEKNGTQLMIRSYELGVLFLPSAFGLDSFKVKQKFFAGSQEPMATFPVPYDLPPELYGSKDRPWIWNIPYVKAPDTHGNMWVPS
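Recombinant E. coli-expressed Tdp1 (1 nM) preincubated with compound 15 min at RT, then 5'-biotin/3'-phosphotyrosine-FITC DNA substrate (15 nM) added for 5 min. AlphaScreen beads (10 ug/ml) added, 10 min RT; tyrosine-FITC cleavage read as signal loss.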
TDP1 cell noCPT = qHTS for Inhibitors of human tyrosyl-DNA phosphodiesterase 1 (TDP1): qHTS in cells in absence of CPT; DT40 Tdp1-/- hTDP1 cells, no CPT, ATP luminescence, 48 h; Potency, µM (series often up to 46.2 µM), for inactives: at the top dose activity change, negative = growth inhibition, hits mostly inhibitors; 420,000 compounds, 15% hits; also: % is scaled to controls: 0 for no effect and ±100 for the full control effect; nearly all actives have a fitted effect of over 55% in size
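Stably hTDP1-transfected Tdp1-null chicken DT40 cells were treated with library compounds minus camptothecin and grown for at least 48 hr at 37 °C, after which cellular ATP was quantified by luminescence.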
* marks the source's active call; other numbers are inactive results; ? = inconclusive; · = no result given; [ ] = dose if it differs, or a comment. Shown are actives, neighbours in structure and some others; about 17% of the full set was active somewhere. Unless noted, calls follow the shape of the dose curve; as a rule, active = well fitted curve in the direction sought with a large enough effect; inconclusive = small, poorly fitted or top-dose-only effect, or another doubt; inactive = no such curve, though single readings can be large; an effect the other way counts as inactive or inconclusive. Potency is read from the fitted curve at half-maximal effect.

SMILES	TDP1 cell CPT	ClpP mod	TDP1 block	TDP1 cell noCPT
COC(=O)N1c2ccccc2C=Cc2ccccc21	?	1%	·	21µM*
CCOC(=O)c1cnc2c(ccc3ccccc32)c1Nc1ccc(Cl)cc1	-16%	-3%	-1%[2.28 µM]	-24%
COc1cc2ncc3c(-c4ccccc4)nn(CC(=O)NC4CCCCC4)c3c2cc1OC	15µM*	?	2%	15µM*
COc1ccc(-n2nc(C(=O)N3CCN(c4cccc(C)c4)C(C)C3)c3c4ccccc4n(C)c3c2=O)cc1 (configuration not stated)	-11%	-7%	2%	?
Cc1ccnc2ccc(Br)cc12	-25%	1%	·	-21%
CCC(=O)N1CCc2cc(Br)cc(S(=O)(=O)CCC(=O)NCCc3cccc(C)c3)c21	16µM*	0%	0%	23µM*
CCOc1ccc2nc(SC3CC(=O)N(c4cccc(OC)c4)C3=O)sc2c1 (configuration not stated)	3.3µM*	-1%	3%	3.7µM*
Cc1ccc(/C=C/c2nnc(-c3ccccc3)o2)cc1	-14%	32µM*	2%	-8%
CCn1c2ccccc2c2cc(NC(=O)COc3cc(C)c(Cl)c(C)c3)ccc21	-9%	?	2%	2%
CNC(=S)N/N=C1\CC(c2ccccc2)Oc2ccccc21 (configuration not stated)	5.2µM*	0%	5%	2.6µM*
N#CC(c1ccc(O)cc1)N1CCN(C(C#N)c2ccc(O)cc2)CC1 (configuration not stated)	-15%	2%	·	-18%
Cc1cc(/C=C2\SC(=S)NC2=O)c(C)[nH]1	-3%	·	11%	-2%
Cc1ccc(NC(=O)CSCC(=O)N(C)CC(=O)Nc2c(C)cccc2C)cc1	-4%	-4%	·	-8%
COc1ccccc1Nc1c2c(nc3ccc(NC(=O)/C=C/c4cccc(OC)c4OC)cc13)CCCC2	3.3µM*	-2%	9%	4.1µM*
CC1CN(S(=O)(=O)c2ccc(C(=O)Nc3nnc(-c4ccc5c(c4)CCCC5)o3)cc2)CC(C)O1 (configuration not stated)	6.5µM*	-10%	10%	12µM*
COc1ccc(Nc2nnc(-c3ccc(O)cc3)c3ccccc23)cc1C(N)=O	?	-2%	6%	?
Cn1c(=O)c2sccc2n2c(CCC(=O)NCc3ccc(F)cc3)nnc12	4%	-2%	6%	0%
COc1ccc(Cl)cc1NCC(=O)Nc1ccc(OC)c(S(=O)(=O)N2CCCCC2)c1	?	-2%	5%	?
CCCNC(=O)CN1C(=O)NC2(CCCc3cc(OC)ccc32)C1=O (configuration not stated)	-7%	0%	4%	-13%
NS(=O)(=O)c1ccc(N/N=C/c2cn(-c3ccccc3)nc2-c2cccs2)cc1	5.2µM*	16µM*	8%	2.9µM*
N#CC(C#N)=C1C=CC=CN1/C(=C\c1ccco1)C(=O)c1ccccc1	1.3µM*	4%	1%	1.5µM*
Nc1nc(N)c(N=O)c(Nc2cccc(Cl)c2)n1	5.8µM*	1%	·	10µM*
Cc1c(Cl)c([N+](=O)[O-])nn1CCCC(=O)N1CCN(c2ccccc2)CC1	15µM*	1%	2%	-16%
CC1CC2=C(NC(=S)NC2c2ccccc2F)/C(=C/c2ccccc2F)C1 (configuration not stated)	?	·	3%	?
COCCNc1nc2cc(-c3ccsc3)sc2c(=O)n1C	?	4%	·	-40%
SMILES	TDP1 cell CPT	ClpP mod	TDP1 block	TDP1 cell noCPT
Cc1ccc(C)c(NC(=O)C2C3CCCC2C3c2ccccc2)c1 (configuration not stated)	?	3%	-7%	-16%
COc1ccc(CCNC(=O)C2CCN(c3nc4ccccc4nc3C(F)(F)F)CC2)cc1OC	23µM*	0%	5%	18µM*
Cc1ccc(S(=O)(=O)N2CCC(C(=O)NC3CC(C)(C)NC(C)(C)C3)CC2)cc1	0%	·	1%	-18%
CCOC(=O)[C@]12CCCC=C1N(Cc1ccc(Cl)cc1Cl)C(=O)[C@H](CC(=O)N1CCC(c3ccccc3)CC1)C2	16µM*	-18%	·	18µM*
C[C@H](CO)N1C[C@H](C)[C@@H](CN(C)C(=O)Nc2ccc3c(c2)OCCO3)OCc2cnnn2CCCC1=O	7%	2%	·	6%
O=C(NCCO)c1ccc(CSc2nc3ccccc3[nH]2)cc1	-25%	1%	7%	?
CCOc1ccc(NC(=O)CC2C(=O)N(c3ccc(C)cc3)C(=O)N2Cc2ccc(OC)cc2)cc1 (configuration not stated)	?	-2%	-4%	23µM*
CC(C)NC(=O)C1(C)CCN1C(=O)c1cccc(F)c1 (configuration not stated)	-4%	0%	·	-17%
COc1ccc(NC(=O)CC2C(=O)N(c3ccc(F)cc3)C(=O)N2Cc2ccc3c(c2)OCO3)cc1 (configuration not stated)	-18%	-1%	9%	?
CCOc1cc(C2NN=C(c3ccccc3)S2)ccc1OCc1ccc(F)cc1 (configuration not stated)	?	14µM*	1%	?
CC1CC(C)CN(C(=O)CCNS(=O)(=O)c2cccs2)C1 (configuration not stated)	-24%	1%	0%	-9%
CCCCn1c(SCCN2CCCCC2)nc2c1c(=O)n(C)c(=O)n2C	-30%	1%	·	-28%
Cc1onc(-c2ccccc2)c1C(=O)N=C(N)c1ccc(C(F)(F)F)cc1	3%	·	0%	-5%
CCOC(=O)c1sc(NC(=O)Nc2ccc(Cl)cc2)cc1C	5.8µM*	1%	0%	3.7µM*
COc1ccc(-c2[nH]ncc2/C=N\NC(=O)c2ccc(C(C)(C)C)cc2)cc1OC	?	1%	6%	26µM*
CN(C)c1ccc(N=C/C=C2\N(C)c3ccccc3C2(C)C)cc1	5.2µM*	-2%	14%	4.1µM*
Nc1c(C(=O)Nc2ccccc2Br)sc2nc(-c3cccs3)ccc12	?	32µM*	·	?
Cc1ccc2c(c1)N(C(=O)N1CCC(C(=O)NCCc3ccccc3)CC1)CC(C)O2 (configuration not stated)	?	-1%	6%	?
COc1ccc2c(c1)OC[C@H]1[C@H]2N2C(=O)CN(CCc3c[nH]c4ccccc34)C(=O)[C@@]2(C)[C@H]1c1ccccc1	?	-12%	5%	?
CCOc1ccc(NC(=O)Cn2c(=O)oc3cc(S(=O)(=O)N4CCC(C)CC4)ccc32)cc1	9.2µM*	-1%	1%	8.2µM*
CCCc1nn(C)c2c(=O)[nH]c(-c3cc(S(=O)(=O)Nc4ccc(NC(C)=O)cc4)ccc3OCC)nc12	10µM*	-3%	4%	?
CCc1c(N)nc(N)nc1Nc1ccc(C)c(C)c1	?	·	·	15µM*
